For eight compounds, growth results are on record in PubChem BioAssay (NCI).

Common to all, as to test: NCI-60 one-dose screen, 48 h (100 = growth as untreated, 0 = no growth, -100 = all killed)
Conditions in all cases: 10 µM unless noted

Assay [1] has as its system SK-MEL-2 melanoma.
Assay [2] concerns EKVX NSCLC.
In assay [3] the test system is SN12C renal.
For assay [4], the system named is UO-31 renal.
For assay [5], the system named is TK-10 renal.
In assay [6] the test system is A498 renal.
The subject of assay [7] is CCRF-CEM leukemia.
The subject of assay [8] is MOLT-4 leukemia.
The subject of assay [9] is SR leukemia.
Assay [10] concerns RPMI-8226 leukemia.
The subject of assay [11] is OVCAR-8 ovarian.
Assay [12] deals with OVCAR-5 ovarian.
In assay [13] the test system is OVCAR-4 ovarian.
The subject of assay [14] is SK-OV-3 ovarian.
Assay [15] relates to IGROV1 ovarian.
Assay [16] deals with OVCAR-3 ovarian.
The test system of assay [17] is HS 578T breast.
Assay [18] has as its system NCI/ADR-RES ovarian.

About 83,000 compounds went through this panel and 20% of them were active in at least one assay; those are over-represented in the sample as a whole.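 How to read the values: 0–100, growth inhibition (40 = 60% inhibited); 0, no net growth; -100 to 0, cell death (-40 = 40% of starting cells died; -100 = all dead).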 Values without a mark were called inactive. Activity calls are given as the source filed them. How the source made its calls: active means growth percent below 10; inactive means the rest.

Regarding `O=C(O)c1ccc(-n2cc(/C=N/Nc3ccc(Cl)cc3)c(-c3ccc(F)c(F)c3)n2)cc1`, the growth is 75.5% in assay [1]; 59.7% in assay [2]; 93.2% in assay [3]; 46% in assay [4]; 94.1% in assay [5]; 49.9% in [6]. In addition, the growth was 32.3% in assay [7]; 37.6% in assay [8]; 68.9% in assay [9]; 24% in assay [10]; 86.6% in [11]; 83.7% in assay [12]. In addition, the growth in [13] was 80.3%; in assay [14], 100%; in [15], 79.2%; in assay [16] it was 75.2%; in assay [17] it was 84.5%; in assay [18], 73.1%.
`O=C(NNC(=O)c1ccc([N+](=O)[O-])cc1)c1ccc([N+](=O)[O-])cc1`: the growth in assay [1] is 107%; in [2], 93.7%; in assay [3], 112%; in assay [4] it was 95.4%; in assay [5] it was 96.1%; in [6], 90.5%. Besides, the growth in assay [7] was 91.6%; in assay [8], 100%; in assay [9] it was 99.1%; in assay [10], 95.5%; in assay [11] it was 112%; in assay [12], 102%. For the same compound, the growth is 93.8% in assay [13]; 96.1% in assay [14]; 112% in assay [15]; 104% in assay [16]; 104% in assay [17]; 104% in assay [18].
For the compound `COc1ccc(-n2c(-c3ccc(NC(=O)CCCl)cc3)nnc2-c2cc(OC)c(OC)c(OC)c2)cc1`, the growth in assay [1] was 48.3%; in [2], 51.2%; in [3], 72.3%; in assay [4], 43.8%; in [5], 70.2%; in assay [6] it was 65.4%. Moreover, the growth in assay [7] was 16.8%; in [8], 6.29% (active); in [9], 6.09% (active); in [10], 31%; in [11] it was 49.2%; in assay [12], 79.7%. Also, the growth in assay [13] is 54.1%; in [14] it was 45.2%; in [15] it was 42.4%; in assay [16] it was 4.58% (active); in assay [17], 56%; in [18], 55.9%.
With `C#C[C@H](O)/C=C/CCCCCCC#C[C@H](O)CC[C@@H](O)C#CCCCCCC/C=C/[C@@H](O)C#C`, the growth was 92.7% in assay [1]; 90.2% in assay [2]; 69.1% in assay [3]; -82.6% (active) in assay [4]; 106% in assay [5]; 102% in [6]. Further, the growth in assay [7] is -37.3% (active); in assay [8], 0.882% (active); in assay [9], -22.8% (active); in assay [10] it was 21.3%; in [11] it was 89.1%; in assay [12], 111%. Besides, the growth in assay [13] is 101%; in assay [14] it was 105%; in assay [15] it was -37.6% (active); in assay [16], 96%; in assay [17] it was 95.9%; in [18], 54.5%.
As to `Cc1nc(-c2ccc(Cl)cc2)ccc1NC(=O)Nc1cccc(C(F)(F)F)c1`, the growth is 95.4% in [1]; 101% in assay [2]; 93.7% in [3]; 90.8% in assay [4]; 90.7% in assay [5]; 95.2% in assay [6]. The growth in assay [7] is 78.6%; in assay [8], 88.2%; in [9] it was 59.6%; in [10], 85.3%; in [11], 98.9%; in [12], 121%. Further, the growth is 108% in assay [13]; 110% in assay [14]; 111% in [15]; 111% in assay [16]; 103% in assay [17]; 98.1% in assay [18].
`C/C(=N/O)c1ccc(NC(=O)Cn2nc(-c3ccc(Cl)cc3)nc2N)cc1`: the growth was 84.9% in [1]; 98.6% in assay [2]; 102% in assay [3]; 66% in assay [4]; 120% in [5]; 103% in [6]. The growth in assay [7] was 85.8%; in assay [8], 66.7%; in assay [9], 81.2%; in assay [10] it was 93.4%; in assay [11] it was 81.6%; in assay [12], 108%. For the same compound, the growth in assay [13] is 119%; in assay [14], 72.6%; in assay [15], 89.7%; in [16], 104%; in assay [17], 88.5%; in assay [18], 99.6%.
For `Cc1cccc(Cc2cnc(NC(=O)CCc3ccc(C)o3)s2)c1`, the growth in [1] was 30.6%; in [2], 43.8%; in assay [3], 31.1%; in [4], 34%; in assay [5], 63.6%; in assay [6], -11.7% (active). Besides, the growth is 5.94% (active) in [7]; 8.52% (active) in assay [8]; 5.14% (active) in [9]; 5.07% (active) in assay [10]; 20.3% in assay [11]; 35.7% in [12]. The growth in [13] is 53.3%; in assay [14], 24.5%; in assay [15], 32.2%; in assay [16], 2.58% (active); in [17], 27.6%; in [18] it was 17.2%.
In the case of `CC(=O)n1cc(/C=C2\N=C(c3ccc(Cl)cc3)N(c3ccc(S(=O)(=O)Nc4nccs4)cc3)C2=O)c2ccccc21`, the growth was 89.2% in assay [1]; 85.7% in assay [2]; 74.3% in assay [3]; 70.4% in assay [4]; 117% in assay [5]; 74.9% in [6]. Further, the growth was 47.8% in assay [7]; 51.1% in assay [8]; 61.3% in [9]; 62% in assay [10]; 66.1% in [11]; 105% in assay [12]. Besides, the growth in assay [13] was 73.3%; in assay [14] it was 110%; in assay [15], 91.4%; in assay [16] it was 76.9%; in assay [17], 72.4%; in assay [18], 106%.
